Measurements from PubChem BioAssay (NCATS).
Records with an inconclusive call do not appear. Active and inactive are the calls of the source. Unless noted, calls follow the shape of the dose curve; as a rule, active = well fitted inhibition curve with a large enough effect; inconclusive = small, poorly fitted or top-dose-only effect; inactive = no such curve, though single readings can be large or run the other way.

Columns and labels:
[1] = qHTS profiling of the MIPE4 collection as inhibitors of Plasmodium falciparum (3D7) proliferation (AID 743344; call rule not given here;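 also: scaled between DMSO vehicle wells and 0.29 µM artemisinin as full inhibition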); details: P. falciparum 3D7 in erythrocytes, SYBR Green DNA fluorescence, 72 h; at 28.5 µM unless noted
Procedure, shortened: (§1)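 Parasite DNA was quantified by SYBR Green I fluorescence (ex 485, em 535 nm) after overnight lysis in saponin/Triton buffer at room temperature. Cultures at 0.3% parasitemia and 2.5% hematocrit were first exposed to compound for 72 h at 37 C; signals were normalised to artemisinin (0.29 uM) and vehicle wells.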

[2] = qHTS profiling of the MIPE4 collection as inhibitors of Plasmodium falciparum (DD2) proliferation (AID 743345; call rule not given here); details: P. falciparum Dd2 in erythrocytes, SYBR Green DNA, 72 h; at 28.5 µM unless noted
Procedure, shortened: as §1

[3] = qHTS profiling of the MIPE4 collection as inhibitors of Plasmodium falciparum (DD2) proliferation (Rep 2) (AID 743346; call rule not given here); details: P. falciparum Dd2 in erythrocytes, SYBR Green DNA, 72 h; at 28.5 µM unless noted
Procedure, shortened: as §1

[4] = qHTS profiling of the MIPE4 collection as inhibitors of Plasmodium falciparum (HB3) proliferation (AID 743347; call rule not given here;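 also: plate controls were DMSO vehicle wells for no effect and artemisinin wells for full effect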); details: P. falciparum HB3 in erythrocytes, SYBR Green DNA, 72 h; at 28.5 µM unless noted
Procedure, shortened: as §1

[5] = High-throughput drug toxicity screening in the BPDCN cell line Gen2.2 (AID 1224824; call rule not given here;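 also: cells exposed to compounds for 48 h before reading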); details: Gen2.2 BPDCN cells; at 45.8 µM (top of the series) unless noted
Procedure, shortened: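 CellTiter-Glo luminescence read after 48 h compound exposure at 37 C defines viability; percent activity set with DMSO as 100% and bortezomib (9.2 uM final) as 0%. 500 exponentially growing cells per well, RPMI plus 10% FBS.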

[6] = High-throughput drug toxicity screening in the BPDCN cell line Cal-1 (AID 1224825; call rule not given here); details: Cal-1 BPDCN cell viability, qHTS; at 45.8 µM (top of the series) unless noted
Procedure, shortened: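 CellTiter-Glo luminescence after 48 h compound exposure; percent activity scaled with DMSO as 100% and bortezomib (9.2 uM final) as 0%. Cal-1 cells seeded at 500/well in RPMI, 10% FBS, no phenol red.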

[7] = qHTS assay for measurement of the activity of small molecule inhibitors on Zika virus induced Caspase-3 activity in human iPSC derived neural progenitor cells (hNPCs) (AID 1224857); also: nearly all actives have a fitted effect of over 65% in size; also: potency is read from the fitted curve at half-maximal effect; as to activity change, negative = inhibition: % of control where 0% means no effect
Procedure, shortened: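 Caspase-3/7 induction by a 6-hour ZIKV infection was quantified with a luminescent Caspase-Glo 3/7 reagent incubated 30 minutes at room temperature. Compounds were preincubated with hNPCs for 1 hour; inhibition was calculated against uninfected and infected control wells.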

[8] = qHTS assay for measurement of the activity of small molecule inhibitors on Zika virus induced Caspase-3 activity in human astrocytoma cells (AID 1224859);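 also: plate controls were ZIKV-infected untreated cells for no effect and uninfected cells for full effect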
Procedure, shortened: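 In SNB-19 cells plated at 250 cells/well and grown 16-20 h, compounds were applied 1 h before ZIKV (2 FFU/cell). Six hours later caspase-3/7 luminescence was recorded.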

[9] = qHTS Screen of the MIPE 4.0 Collection Against Ewings Sarcoma (RDES) (AID 1259252); also: nearly all actives have a fitted effect of over 35% in size; also: potency is read from the fitted curve at half-maximal effect;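 as to viability (percent of control): 100% = DMSO-treated cells and 0% = medium-only wells without cells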
Procedure, shortened: (§2)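 Log-phase cells in RPMI with 5% FBS attached for 4 h, then received compounds as a titration for 48 h at 37C, 5% CO2. Viability was read by CellTiter-Glo luminescence and normalized to DMSO and no-cell wells.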

[10] = qHTS Screen of the MIPE 4.0 Collection Against Ewings Sarcoma (TC71) (AID 1259253); also: nearly all actives have a fitted effect of over 40% in size; also: potency is read from the fitted curve at half-maximal effect;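 as to viability (% of DMSO): 100% = DMSO-treated cells and 0% = medium-only wells without cells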
Procedure, shortened: as §2

[11] = qHTS Screen of the MIPE 4.0 Collection Against Ewings Sarcoma (EW8) (AID 1259255); also: nearly all actives have a fitted effect of over 35% in size; also: potency is read from the fitted curve at half-maximal effect;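 as to viability: 100% = DMSO-treated cells and 0% = medium-only wells without cells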
Procedure, shortened: as §2

[12] = qHTS Screen of the MIPE 4.0 Collection Against Ewings Sarcoma (TC32) (AID 1259256); also: nearly all actives have a fitted effect of over 45% in size; also: potency is read from the fitted curve at half-maximal effect;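 as to viability (percent of control): 100% = DMSO-treated cells and 0% = medium-only wells without cells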
Procedure, shortened: as §2

| SMILES | parasite growth, % of DMSO control [1] | parasite growth remaining, % of DMSO control (lower = more inhibition) [2] | parasite growth, % of control (lower = inhibition) [3] | growth, % of control [4] | cell viability, % of control (lower = more cytotoxic) [5] | viability (% of control) [6] | Potency [7] | Potency [8] | Potency [9] | Potency [10] | Potency [11] | Potency [12] | activity change, negative = inhibition [7] | activity change, negative = inhibition [8] | viability (percent of control) [9] | viability (% of DMSO) [10] | viability [11] | viability (percent of control) [12] |
| --- | --- | --- | --- | --- | --- | --- | --- | --- | --- | --- | --- | --- | --- | --- | --- | --- | --- | --- |
| Nc1cccc2c1C(=O)N(C1CCC(=O)NC1=O)C2=O (configuration not stated) | 97.4% | 95.1% | 113% | 49.9% | 52.1% | 88.7% | inactive | inactive | inactive | inactive | inactive | 4.2 nM (active) |  |  |  |  |  |  |
| CNC(=O)Nc1ccc(-c2nc(N3CC4CCC(C3)O4)c3cnn(C4CCC5(CC4)OCCO5)c3n2)cc1 | 5.91% | 7.38% | 8.34% | 3.02% | 17.6% | 8.62% | inactive | inactive | 46.9 nM (active) | 13.2 nM (active) | 13.2 nM (active) | 7.4 nM (active) |  |  |  |  |  |  |
| Oc1ccc(-c2ccc(-c3cc(Nc4cccc(CNC5CC5)c4)n[nH]3)cc2)c(O)c1 | 9.07% |  | 20% | 3.25% | 2.13% | 3.58% | inactive | inactive | 1480 nM (active) | 1870 nM (active) | 1870 nM (active) | 5900 nM (active) |  |  |  |  |  |  |
| CC(C)(C)[C@H](NC(=O)c1ccc(N)c(Cl)c1)C(=O)N1CCC[C@@H]1C(=O)N[C@H](C#N)CC(=O)O | 160% [at 3.19 µM] |  | 108% [at 3.19 µM] | 588% [at 3.19 µM] | 14.9% [at 3.51 µM] | 25% [at 3.51 µM] |  |  |  |  |  |  | 12% [at 4.53 µM] (inactive) | 53% [at 4.53 µM] (inactive) | 112% [at 3.51 µM] (inactive) | 134% [at 3.51 µM] (inactive) | 116% [at 3.51 µM] (inactive) | 127% [at 3.51 µM] (inactive) |
| CC(C)(O)[C@H]1CC[C@@](C)([C@H]2[C@@H](O)C[C@@]3(C)[C@@H]4C[C@H](O[C@@H]5O[C@H](CO)[C@@H](O)[C@H](O)[C@@H]5O)[C@H]5C(C)(C)[C@@H](O[C@@H]6OC[C@@H](O)[C@H](O)[C@@H]6O)CC[C@@]56C[C@@]46CC[C@]23C)O1 | 90.6% |  | 89.1% | 81.9% | 1050% | 112% | inactive | inactive | 10500 nM (active) | 8330 nM (active) | inactive | inactive |  |  |  |  |  |  |
| C=CC(=O)Nc1cc(NC(=O)c2ccc(C)c(NC(=O)c3ccno3)c2)cc(C(F)(F)F)c1 | 34% |  | 57.2% | 22.8% | 4.74% | 3.59% | inactive | inactive | 23500 nM (active) | 20900 nM (active) | 20900 nM (active) | 23500 nM (active) |  |  |  |  |  |  |
| O=C(O)[C@H](CC(=O)N1C[C@@H]2CCCC[C@H]2C1)Cc1ccccc1 | 71.6% | 103% | 69.7% | 57.9% | 133% | 89.5% | 23500 nM (active) | inactive | inactive | inactive | inactive | inactive |  |  |  |  |  |  |
| O=C(C=Cc1ccc(CN(CCO)CCc2c[nH]c3ccccc23)cc1)NO | 4.37% | 6.71% | 8.38% | 2.54% | 4.89% | 3.46% | inactive | inactive | 209 nM (active) | 187 nM (active) | 148 nM (active) | 148 nM (active) |  |  |  |  |  |  |
